Experimental findings from PubChem BioAssay (NCATS) are described below.

Inconclusive results are not listed. Where a call stands in place of a potency, no number is given. A number with no mark means an inactive call. The source made the active and inactive calls. Calls follow the shape of the dose curve; as a rule, active = well fitted inhibition curve with a large enough effect; inconclusive = small, poorly fitted or top-dose-only effect; inactive = no such curve, though single readings can be large or run the other way.

Chain of Rap guanine nucleotide exchange factor 3 (Homo sapiens) (O95398 whole entry, looked up): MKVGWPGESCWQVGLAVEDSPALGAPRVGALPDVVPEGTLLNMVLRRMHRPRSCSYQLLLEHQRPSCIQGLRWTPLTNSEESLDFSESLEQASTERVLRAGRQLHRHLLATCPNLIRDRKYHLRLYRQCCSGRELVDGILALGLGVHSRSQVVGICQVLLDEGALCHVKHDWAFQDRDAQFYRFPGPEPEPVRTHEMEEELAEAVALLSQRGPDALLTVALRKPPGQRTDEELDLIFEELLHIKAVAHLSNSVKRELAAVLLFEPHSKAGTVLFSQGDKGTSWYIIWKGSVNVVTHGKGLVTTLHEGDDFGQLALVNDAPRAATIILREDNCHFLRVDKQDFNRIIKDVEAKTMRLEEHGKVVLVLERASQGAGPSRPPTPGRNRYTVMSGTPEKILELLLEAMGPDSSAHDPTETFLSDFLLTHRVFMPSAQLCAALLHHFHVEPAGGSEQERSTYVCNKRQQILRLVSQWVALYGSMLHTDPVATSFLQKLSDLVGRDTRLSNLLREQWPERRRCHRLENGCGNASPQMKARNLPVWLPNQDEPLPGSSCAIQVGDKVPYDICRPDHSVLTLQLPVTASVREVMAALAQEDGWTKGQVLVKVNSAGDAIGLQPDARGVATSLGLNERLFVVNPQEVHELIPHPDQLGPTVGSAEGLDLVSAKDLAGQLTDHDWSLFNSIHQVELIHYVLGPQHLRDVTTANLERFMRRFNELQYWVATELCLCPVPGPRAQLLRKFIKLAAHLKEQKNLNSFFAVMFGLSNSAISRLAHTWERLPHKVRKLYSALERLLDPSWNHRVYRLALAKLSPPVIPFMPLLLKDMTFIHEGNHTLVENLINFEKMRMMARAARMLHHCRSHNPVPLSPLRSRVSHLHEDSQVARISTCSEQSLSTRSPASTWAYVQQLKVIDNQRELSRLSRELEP

The test deals with Rap guanine nucleotide exchange factor 3 (Homo sapiens) (UniProt O95398). In words: Counterscreen qHTS for antagonist of cAMP-regulated guanine nucleotide exchange factor 3 (EPAC1) (AID 1645888). The following applies: Rap1B-BODIPY-GDP nucleotide exchange, fluorescence; series mostly up to 154 µM. The method in brief:
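Measured: fluorescence of BODIPY-GDP bound to Rap1B, which falls as exchange proceeds. Conditions include 50 uM competing GDP, 5 and 30 min reads, and a later cAMP challenge for antagonist detection.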
On the technique in general: Counterscreens check selectivity or assay interference.
Consider `CCCCn1nnnc1C(c1cc2ccccc2o1)N1CCN(c2cc(C)nc3ccccc23)CC1` (stereo not given), for which the Potency result is “inactive”.

For the compound `COc1ccc2c(c1)CCc1c(C(=O)N(C)c3ccccc3)noc1-2`, the Potency result was “inactive”.

As to `Cc1oc2cc(Br)c(O)c(Br)c2c1-c1ccccc1`, the Potency entry is “inactive”.

Take `CCCCn1nnnc1C(c1cc2ccccc2o1)N1CCCC1` (stereo not given): the Potency entry is “inactive”.

In the case of `O=C1OC(c2ccccc2)(c2ccccc2)c2ccsc21`, the Potency entry is “inactive”.

`CCOc1ccc(S(=O)(=O)N2CCCCC2)c(C)c1C`: the Potency result was “inactive”.

For `O=C(COc1ccc(Br)cc1Cl)c1ccc[nH]1`, the Potency result is “inactive”.

For `COc1c(Cl)cc(Cl)cc1CNc1ccc(S(N)(=O)=O)cc1`, the Potency result is “inactive”.

As to `O=c1ccc(NS(=O)(=O)c2ccc(Cl)cc2)cn1Cc1ccc(Cl)c(Cl)c1`, the Potency result is “inactive”.

In the case of `COc1cnc(-c2ccccc2)nc1Sc1ccccc1`, the Potency result is “inactive”.

In the case of `COc1ccc(Nc2cccc3ccccc23)cc1`, the Potency entry was “inactive”.

For the compound `Cc1ccc(C23CC4CC(CC(C(=O)N(C)C)(C4)C2)C3)cc1`, the Potency entry is “inactive”.

`CC(=O)Nc1ccc(NC(=O)C2Cc3c(-c4ccc5c(c4)OCO5)ccnc3O2)cc1` (stereo not given): the Potency entry is “inactive”.

In the case of `COC(=O)c1cccc(F)c1C(=O)c1cccc2ccccc12`, the Potency result was “inactive”.

Consider `Cc1ccn2c(-c3csc(NCc4ccccc4)n3)c(C)nc2c1`, for which the Potency entry was “inactive”.

With `Cc1cc(C)c2c(CN3CCCCC3C)cc(=O)oc2c1` (stereo not given), the activity change, negative = inhibition is -3.91% [at 30.8 µM].

In the case of `COc1ccc(C2CC(=O)Oc3cc(C)c(Cl)cc32)cc1` (stereo not given), the Potency entry was “inactive”.

For `CC1CCCN(C2(O)C(=O)Nc3ccc(Br)cc32)C1` (stereo not given), the Potency entry is “inactive”.

For the compound `Cc1cc2ccccn2c1C(=O)c1ccc(F)cc1`, the Potency entry was “inactive”.

Turning to `O=C(O)c1ccccc1-c1ccc(/C=C/c2cc(C(F)(F)F)[nH]c(=O)n2)o1`, the activity change, negative = inhibition was 309% [at 30.8 µM].
